Compound activity as filed in PubChem.
Anthrax LF prot: inhibitors of Bacillus anthracis lethal factor protease; P15917; multiplex microsphere protease cleavage assay, LF; inhibition, % at 10 µM; 360,000 tested, 0.12% active; AID 588501; note: plate controls were buffer without enzyme for full effect and enzyme alone for no effect
BoNT-F LC inh: BoNT F light chain protease inhibition; Multiplex microsphere protease cleavage assay, flow cytometry; inhibition, % at 10 µM; 360,000 tested, 0.22% active; AID 588497; in the data active = inhibition above about 35%, passing the limit was not always enough; inconclusive = no clear call, values can overlap the other calls; note: plate controls were buffer without enzyme for full effect and enzyme alone for no effect
Autofluor counter: compound fluorescence in toxin protease inhibitor counterscreen; compound autofluorescence counterscreen, microsphere flow cytometry; hits give high values; fluorescence intensity (test concentration not listed); 360,000 tested, 3.1% active; AID 624483; in the data active = fluorescence intensity above about 16000; inconclusive = no clear call, values can overlap the other calls
BoNT A protease: inhibitors of Botulinum neurotoxin A light chain protease; multiplex microsphere protease substrate cleavage, flow cytometry; inhibition, % at 10 µM; 360,000 tested, 0.17% active; AID 588499; note: plate controls were buffer without enzyme for full effect and enzyme alone for no effect
MazF activator: activators of E. coli MazEF toxin-antitoxin RNase; P0AE70; FAM/BHQ RNA-DNA oligo cleavage fluorescence, 5 h; activation, % at 20 µM; 350,000 tested, 0.32% active; AID 504720; in the data active = activation above about 50%
Target sequence (P0AE70 whole entry, looked up): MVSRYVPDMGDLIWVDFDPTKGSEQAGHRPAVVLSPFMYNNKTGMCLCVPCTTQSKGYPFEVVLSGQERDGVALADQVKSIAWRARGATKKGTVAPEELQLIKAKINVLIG
PfHsp40 yeast: compounds rescuing yeast from Plasmodium falciparum HSP40 toxicity; growth rescue, % at 12.5 µM; 340,000 tested, 0.68% active; S. cerevisiae expressing PfHsp40, growth rescue, ATP luminescence; in the data active = growth rescue above about 28%, passing the limit was not always enough; inconclusive = no clear call, values can overlap the other calls;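 note: yeast W303a lacking pdr1 and pdr3 grown in galactose medium; growth measured after three days at 30 °C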
Numbers without * were called inactive; i = inactive; u = inconclusive; x = no result given; + = active, no number. The list is not random: actives were taken first. Their share in the collection is about 4.3%. Cut-off read from the data, not from the text of the source, unless noted: active = inhibition above about 30%; inconclusive = no clear call, values can overlap the other calls; inactive = below that.

SMILES | Anthrax LF prot | BoNT-F LC inh | Autofluor counter | BoNT A protease | MazF activator | PfHsp40 yeast
Cc1cc(C(=O)N/N=C/c2cccn2C)no1 | -1.7 | -21.3 | 2002 | -1.2 | -5.9 | -0.7
CN(CC(=O)NCc1ccccc1)S(=O)(=O)c1ccc2c(c1)CCC(=O)N2 | -2.2 | 3.9 | 3905 | 0.2 | 4.0 | 0.0
CC(C)CNC(=O)C1C2C=CC(C2)C1C(=O)O (stereo not drawn) | 2.8 | -1.5 | 20356* | u | 7.4 | 2.4
S=C(NCCCCc1ccccc1)NCc1ccccc1 | -8.4 | -6.1 | 4698 | -2.6 | 3.7 | 54.6*
CNC(=O)CSc1nnc(COc2ccc(Cl)cc2)n1CCOC | 0.8 | 3.8 | 22197* | 1.8 | -10.0 | 0.8
CC(C)CNC(=O)C1(C)CCCN1Cc1ccc(S(C)(=O)=O)cc1 (stereo not drawn) | -3.7 | -1.6 | 3435 | 0.1 | x | x
Cc1ccc(C(=O)O)cc1S(=O)(=O)N1CCOCC1 | -1.4 | -3.2 | 16552* | -1.8 | 1.1 | 0.5
CCC(C)NC(=O)CSc1nc2c(sc(=S)n2Cc2ccco2)c(=O)n1-c1ccccc1 (stereo not drawn) | 1.6 | 3.9 | 5479 | 0.3 | 4.4 | 1.2
COc1ccc(Cc2nc(-c3ccc(-n4cccc4)cc3)no2)cc1 | -6.5 | -10.1 | 6133 | -0.5 | -15.2 | -1.2
O=C(CCCCCn1c(SCC(=O)c2ccccc2)nc2ccccc2c1=O)NCc1ccco1 | -3.0 | -1.4 | 16253* | -0.4 | -8.7 | -2.1
Cc1ccc2nc3c(cc(C(=O)NCC4CCCO4)c(=N)n3CC3CCCO3)c(=O)n2c1 (stereo not drawn) | 32.9* | 1.9 | 3882 | 0.7 | 2.0 | 0.6
CCc1noc(C)c1C(=O)NCCc1ccccc1 | -7.5 | -1.1 | 6683 | -3.9 | 9.7 | 1.1
CC(C)=CCC[C@](C)(O[C@@H]1O[C@H](CO[C@@H]2OC[C@@H](O)[C@H](O)[C@H]2O)[C@@H](O)[C@H](O)[C@H]1O)C1CC[C@]2(C)C1[C@H](O)CC1[C@@]3(C)CC[C@H](O[C@@H]4O[C@H](CO)[C@@H](O)[C@H](O)[C@H]4O)C(C)(C)C3CC[C@]12C (stereo partly drawn) | -1.7 | 1.5 | 3836 | -0.4 | 6.8 | 9.7
C=CCn1c(=O)/c(=C/c2cc(OC)c(OC)c(OC)c2)s/c1=C(/C#N)c1nc2ccccc2n1C | 60.9* | 58.3* | 2299 | 112.3* | + | 1.5
CC1Cc2ccccc2N1Cc1nc2cc(Cl)ccc2c(=O)[nH]1 (stereo not drawn) | -2.9 | -1.7 | 3046 | 0.2 | 5.7 | 0.0
CCC(=O)Nc1ccc2c(c1)nc1n2CCSC1 | x | x | x | x | 0.3 | -1.2
CCNC(=O)n1nccc1C(C)Oc1ccccc1 (stereo not drawn) | -9.9 | -4.2 | 21929* | 0.0 | 9.1 | 1.1
COC(=O)C1[C@H]2C(=O)N(Cc3cccs3)C[C@]23C=C[C@H]1O3 (stereo partly drawn) | -0.6 | -2.6 | 23081* | -1.3 | -1.7 | -0.1
CN(CCc1ccccc1)C1CCCN(S(=O)(=O)CC(F)(F)F)C1 (stereo not drawn) | -0.8 | u | 4033 | 3.2 | 4.9 | -0.4
N#CCc1cnc2ccccc2n1 | 3.0 | -2.4 | 3947 | -3.6 | -0.1 | -0.9
Cc1ccc(-c2cc(C(=O)Nc3c(C)n(C)n(-c4ccccc4)c3=O)[nH]n2)c(O)c1 | -2.1 | -0.5 | 22384* | u | 6.4 | -0.4
COc1cccc(/C=c2\s/c(=C/C(=O)c3ccc(C)cc3)[nH]c2=O)c1OC | 1.2 | -3.3 | 10658 | 0.6 | -7.9 | 1.0
COC(=O)[C@@]1(Cc2ccc(F)cc2)[C@H]2c3cc(C(=O)N(C)C)n(CCCNc4ncc(C(F)(F)F)cc4Cl)c3C[C@H]2CN1C(=O)c1ccccc1 | -8.1 | -11.5 | 6553 | -1.4 | x | x
O=C(Nc1ccc2c(c1)OCO2)N1CCN(c2ncccn2)CC1 | -0.3 | 1.8 | 22918* | 1.3 | 4.7 | -1.6
CN(C)c1nc(NCc2ccccc2)nc(SCC(=O)Nc2ccc(Cl)c(Cl)c2)n1 | 2.9 | -1.1 | 19687* | -0.1 | -4.6 | -0.2
SMILES | Anthrax LF prot | BoNT-F LC inh | Autofluor counter | BoNT A protease | MazF activator | PfHsp40 yeast
Cc1nnc(N/N=C/c2cccc(C(F)(F)F)c2)n1N | 6.2 | 0.6 | 4053 | -2.4 | 5.2 | -2.5
CCOC(=O)c1c(NC(=O)c2nn(C)cc2[N+](=O)[O-])sc(C)c1C | -4.5 | -4.5 | 4042 | 0.8 | -32.3 | -0.6
COc1ccc(-n2[nH]c3c(cnc4ccccc43)c2=O)cc1 | 3.6 | -2.5 | 4374 | 0.0 | x | x
CCOc1ccc(N=C(NC#N)SCC(=O)NC2CC2)cc1 | -2.3 | -1.2 | 23167* | u | 0.0 | 0.9
CN1CCN(S(=O)(=O)c2cccc([N+](=O)[O-])c2)CC1 | -0.7 | -0.9 | 20528* | -0.1 | -2.6 | 0.2
COc1ccc(Cc2nc(-c3ccccc3)no2)cc1 | -1.8 | -3.9 | 21271* | -2.1 | -2.2 | 1.0
Cc1ccc(OCC(=O)Nc2nc(C)c(Cl)cc2Cl)c([N+](=O)[O-])n1 | -6.2 | -8.2 | u | -4.1 | -0.3 | 1.2
CC(C)NC(=O)C1CCN(C(=O)C(C(=O)c2ccccc2)n2cc(Cl)ccc2=O)CC1 (stereo not drawn) | -0.4 | -2.6 | 23513* | -0.5 | 2.2 | 0.3
COC(=O)C1=CN(C)C=C(C(=O)OC)C1c1ccc(O)c(OC)c1 | -5.7 | -6.3 | 23196* | u | 1.0 | -0.6
C=CC[C@@H](Cc1ccc(F)cc1)C(=O)OC[C@H]1CCCN1C(=O)[C@@H](CC=C)CC(=O)N[C@@H](CO)Cc1ccccc1 | -7.1 | 0.8 | 3707 | -0.5 | 0.9 | 32.4*
O=C(NCCc1ccccc1)c1ccc(CS(=O)(=O)Cc2ccccc2F)o1 | 2.8 | 4.6 | 18882* | 2.8 | -3.2 | 1.3
CCc1ccc2nc(SCC(=O)N3CC(=O)Nc4ccccc43)c(C#N)cc2c1 | -0.9 | 11.7 | 4466 | 0.1 | 83.2* | 0.5
O=C(Nc1ccccc1C(=O)NCc1ccco1)c1ccco1 | -1.0 | -4.1 | 17328* | -2.5 | -11.0 | -0.4
O=C1CCCN1CCCN1C(=O)N[C@@H](Cc2ccccc2)C1=O | -0.6 | -5.1 | 10248 | -1.1 | 4.8 | -0.1
CCOC(=O)C1CCN(C(=O)CN(c2ccc3c(c2)OCCO3)S(C)(=O)=O)CC1 | -9.6 | -0.4 | 22882* | -0.6 | -1.1 | 0.2
CC(C)[C@H](NC(=O)c1cccc(CN(Cc2ccccc2)C(=O)/C=C/c2ccccc2)c1)C(=O)O | 0.5 | u | u | -4.3 | 9.4 | 0.2
CC(C)(C)CN1CCNC(=O)C1CC(=O)NCCN1CCCc2ccccc21 (stereo not drawn) | -4.9 | -3.1 | 4363 | 0.1 | -12.5 | 0.2
CCN1/C(=C\C=C\C2=[N+](CC)c3ccccc3C2(C)C)C(C)(C)c2ccccc21 | 29.1 | -28.3 | 3370 | 91.9* | i | 121.1*
COc1ccc(Cl)cc1N/C(N)=N/c1nc(C)cc(=O)[nH]1 | -3.7 | -14.8 | 5041 | -1.2 | 1.7 | -0.2
Cc1ccc(S(=O)(=O)N2CCN(C(=O)N3CCOCC3)CC2)cc1C | -4.0 | 14.9 | 4030 | 0.0 | 4.6 | -0.2
CCOC(=O)c1ccc(N2CN=C3SCC(=O)N3C2)cc1 | 0.2 | -2.9 | 23262* | u | -7.3 | 0.7
CN(C(=S)NC(=O)C1(C)CC1(Cl)Cl)c1ccccc1 (stereo not drawn) | 0.7 | -3.6 | 23191* | -0.1 | 13.6 | 0.4
COc1ccc(OCCNc2cc(Cl)ccc2[N+](=O)[O-])cc1 | -5.4 | -15.2 | 12087 | -2.1 | 147.1* | -1.2
O=C1N[C@@H](Cc2ccccc2)C(=O)N1CCN1CCOCC1 | -2.5 | 2.1 | 22937* | u | 11.1 | -0.2
